The source of these data is PubChem BioAssay (NCI).

This is part of a sample that, as a whole, favours compounds with a hit. Of some 83,000 tested, about 20% had one in any assay.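 Note: values are percent growth. 100 is the growth of untreated cells, values between 100 and 0 indicate rising inhibition; between -100 and 0 indicates cell death.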 A number with no mark means an inactive call. Active and inactive are the calls of the source. The calls were made as follows: active = growth percent below 10; inactive = the rest.

Holding throughout (test): NCI-60 one-dose screen, 48 h (100 = growth as untreated, 0 = no growth, -100 = all killed)
Details in all cases: 10 µM unless noted

The test system of assay [1] is HCT-15 colon.
Assay [2] has as its system HT29 colon.
The test system of assay [3] is SNB-19 CNS.
The test system of assay [4] is U251 CNS.
In assay [5] the test system is PC-3 prostate.
Assay [6] has as its system SK-MEL-5 melanoma.
The subject of assay [7] is UACC-62 melanoma.
Assay [8] has as its system LOX IMVI melanoma.
For assay [9], the system named is SK-MEL-28 melanoma.
Assay [10] relates to SK-MEL-2 melanoma.
Assay [11] relates to EKVX NSCLC.
Assay [12] deals with SN12C renal.
The test system of assay [13] is UO-31 renal.
The test system of assay [14] is TK-10 renal.
Assay [15] relates to ACHN renal.
Assay [16] deals with CAKI-1 renal.
Assay [17] has as its system CCRF-CEM leukemia.
Assay [18] relates to MOLT-4 leukemia.
Assay [19] relates to A498 renal.
Assay [20] deals with SNB-75 CNS.

For `CCCCCCCCn1cc(C2=C(c3coc4ccc(OC)cc34)C(=O)NC2=O)c2ccccc21`, the growth is 97.4% in assay [1]; 99.3% in assay [2]; 108% in [3]; 97.2% in assay [4]; 107% in assay [5]; 99.2% in assay [6]. For the same compound, the growth in [7] is 96.2%; in assay [8], 61.2%; in [9], 101%; in [10], 107%; in assay [11], 102%; in assay [12] it was 102%. In addition, the growth in assay [13] was 85.7%; in assay [14], 97.6%; in [15], 103%; in [16], 99.7%; in assay [17], 99%; in assay [18], 125%.

On to `CC(C)(C)Nc1c(-c2c3ccccc3cc3ccccc23)nc2ccccn12`, for which the growth in assay [1] is 79.7%; in assay [2] it was 55.3%; in assay [3] it was 74.1%; in assay [4], 68.2%; in assay [5] it was 37.9%; in [6] it was 84%. In addition, the growth in assay [7] was 50.6%; in [8] it was 85.9%; in assay [9], 82.2%; in assay [10], 77.1%; in assay [11] it was 70.1%; in assay [12], 82.3%. For the same compound, the growth was 49.8% in assay [13]; 76% in assay [14]; 77.8% in [15]; 50.1% in assay [16]; 88.2% in assay [19]; 61.7% in [17]. Besides, in [18], the growth was 45.5%.

Turning to `N#Cc1c(N)nc2c(nnn2-c2cccc(C(F)(F)F)c2)c1N`, the growth is 86.3% in assay [1]; 86% in assay [2]; 93.1% in assay [3]; 85.2% in assay [4]; 86.8% in [5]; 87.9% in assay [6]. Also, the growth is 88.5% in assay [7]; 94.7% in assay [8]; 111% in [9]; 91.2% in assay [10]; 29.1% in [11]; 87.7% in [12]. Besides, the growth in [13] is 58.2%; in assay [14], 90.2%; in [15], 87.7%; in assay [16] it was 77.2%; in assay [19] it was 97.7%; in [17] it was 87.9%. Moreover, the growth in assay [18] was 75.8%.

For the compound `Cc1nc2ccccc2c(/C=C/c2ccc(Cl)cc2)c1C(=O)/C=C/c1ccc(Cl)cc1`, the growth in [1] was -31.3% (active); in assay [20], 81.5%; in [3] it was -48.2% (active); in assay [4], -71.6% (active); in assay [5], -18% (active); in assay [6], -71.7% (active). Further, the growth is -42.9% (active) in assay [7]; -93.8% (active) in assay [8]; -66.6% (active) in assay [9]; -13.6% (active) in assay [10]; -11.9% (active) in [11]; -61.6% (active) in [12]. Further, the growth in assay [13] was -86.2% (active); in assay [14], -6.59% (active); in assay [15] it was -90.3% (active); in [16] it was -33.8% (active); in assay [19] it was -75.5% (active); in assay [17], 7.4% (active). Further, the growth in assay [18] was 5.06% (active).

With `COc1cc(/C=C/C(=O)c2cccc(-n3cc(-c4ccc(Cl)cc4)[nH]c3=O)c2)cc(OC)c1OC`, the growth in [1] was 40.3%; in assay [2], -12% (active); in assay [3], 75.5%; in assay [4] it was 30.9%; in [5], 47.7%; in assay [6], 58.2%. Further, the growth was 72.4% in [7]; -47.4% (active) in assay [8]; 86.5% in assay [9]; 34.1% in assay [10]; 64.7% in assay [11]; 56.3% in assay [12]. In addition, the growth in assay [13] was 52.2%; in assay [14], 91.7%; in [15] it was 67.5%; in [16], 65.6%; in assay [19] it was 110%; in [17], 4.15% (active). The growth in assay [18] is 26.8%.

On to `COc1ccc(C2=NC(=O)NC2c2ccc(OC)cc2)cc1` (configuration not stated), for which the growth in [1] was 48.4%; in assay [2], 37.2%; in assay [3], 58.5%; in assay [4], 74.6%; in [6] it was 63%; in assay [7] it was 47.2%. Besides, the growth in assay [8] is 64%; in assay [9], 72.6%; in [10], 59.9%; in [11], 75.9%; in assay [12] it was 71%; in assay [13], 61%. The growth is 87.6% in [14]; 83.2% in [15]; 50.6% in assay [16]; 68.3% in assay [17]; 65.8% in assay [18].

In the case of `CCC(=O)OC1=C(C)SC2=NC(c3ccc(Cl)c(Cl)c3)=CC(c3cc(OC)c(OC)c(OC)c3)N21` (configuration not stated), the growth in assay [1] was 89.8%; in assay [2], 103%; in assay [3], 94.5%; in [4] it was 95.9%; in [5], 91.8%; in [6], 98.7%. The growth was 87.8% in assay [7]; 99.6% in assay [8]; 104% in assay [9]; 107% in assay [10]; 95.3% in assay [12]; 82.1% in assay [13]. The growth was 133% in [14]; 102% in assay [15]; 87.8% in [16]; 116% in assay [19]; 90.7% in assay [17]; 99.3% in assay [18].

On to `O[C@H]1CO[C@H]2[C@@H]1OC[C@@H]2Oc1ccc(Nc2ccnc(Nc3ccc(O[C@H]4CO[C@H]5[C@@H]4OC[C@@H]5O)c(Cl)c3)n2)cc1Cl`, for which the growth in [1] is 26.4%; in assay [2], 9.26% (active); in assay [3] it was 7.59% (active); in [4] it was 7.71% (active); in assay [5], 15.7%; in assay [7], -74% (active). Moreover, the growth in assay [8] is -8.35% (active); in [9], 20.4%; in [10], 4.23% (active); in assay [11], 25.2%; in assay [12], -2.74% (active); in [13], 6.06% (active). Also, the growth was 28.5% in assay [14]; 20.3% in assay [15]; 27.3% in assay [16]; 22.7% in [19]; 7.39% (active) in assay [17]; 5.65% (active) in assay [18].
